{"source": "PubChem BioAssay AID977611", "origin": "cited, not measured here", "experiment": "PubChem AID 977611", "conditions": "PDB protein-ligand complexes, literature Kd", "note": "Hit rate of the full screen: of about 3,900 compounds, about 3,900 (100%) were called active. No cut-off is given here; in the data, nearly all actives have Kd up to about 4200 µM. The set was probably picked from earlier hits. The list shows a part of the results. Starred links: 1 amine or outer side, 2 acyl side, 3 side chain; linkers in the order of their positions; H or OH if unused. Where a SMILES comes first, the peptide text is derived from it. Non-standard residues stand in square brackets, D forms with d. Residues, ends and D or L forms follow the SMILES beside them. Peptide text beside a SMILES is read from it. The star is where a group is joined. *: point of attachment. X1 = C[C@@H]1CCCN1*; Orn(CH(NH2)2) = NC(N)NCCC[C@H](N)C(=O)O; Propyl = CCC*", "data": [{"compound": "CC[C@H](C)[C@H](NC(=O)[C@H](Cc1cnc[nH]1)NC(=O)[C@H](C)NC(=O)[C@H](CCC(N)=O)NC(=O)[C@@H](NC(=O)[C@H](CCCNC(N)N)NC(=O)[C@H](CC(C)C)NC(=O)[C@H](CC(C)C)NC(=O)[C@H](CO)NC(=O)[C@@H]1CCCN1C(=O)[C@@H](NC(=O)[C@H](CC(N)=O)NC(=O)[C@@H](N)CCCCN)[C@@H](C)CC)C(C)C)C(=O)N[C@@H](CCCNC(N)N)C(=O)N[C@@H](CCCCN)C(=O)N[C@@H](CCCCN)C(=O)N[C@@H](CCSC)C(=O)N[C@H](C(=O)O)C(C)C", "note": "(HELM PEPTIDE1{K.N.I.P.S.L.L.[NC(N)NCCC[C@H](N[*:1])C(=O)[*:2]].V.Q.A.H.I.[NC(N)NCCC[C@H](N[*:1])C(=O)[*:2]].K.K.M.V}$$$$V2.0)", "values": [{"measurement": "Kd", "setting": "protein: MYOSIN A TAIL DOMAIN INTERACTING PROTEIN, PDB entry 4aom", "result": "0.085 µM (active)"}]}, {"compound": "NC(=O)CC[C@H](NC(=O)CCc1ccc(-c2cc(-c3ccccc3)cs2)cc1)C(=O)N[C@@H](CCC(=O)O)C(N)=O", "values": [{"measurement": "Kd", "setting": "protein: Macrophage metalloelastase, PDB entry 3tsk", "result": "0.067 µM (active)"}]}, {"compound": "CCC(CC)Nc1cc(C)nc(Oc2c(C)cc(C)cc2C)c1C", "values": [{"measurement": "Kd", "setting": "protein: Corticotropin-releasing factor receptor 1, T4-Lysozyme chimeric construct, PDB entry 4k5y", "result": "0.0067 µM (active)"}]}, {"compound": "C=C/C(C)=C/[C@@]1(C)SC(=O)/C(=C(\\O)C(F)(F)F)C1=O", "values": [{"measurement": "Kd", "setting": "protein: 3-OXOACYL-[ACYL-CARRIER-PROTEIN] SYNTHASE 1, PDB entry 4c73", "result": "12.1 µM (active)"}]}, {"compound": "C=C/C(C)=C\\[C@@]1(C)SC(=O)C(C(C)=O)=C1O", "values": [{"measurement": "Kd", "setting": "protein: 3-OXOACYL-[ACYL-CARRIER-PROTEIN] SYNTHASE 1, PDB entry 4c6u", "result": "25.6 µM (active)"}, {"measurement": "Kd", "setting": "protein: 3-OXOACYL-[ACYL-CARRIER-PROTEIN] SYNTHASE 1, PDB entry 4c6v", "result": "25.6 µM (active)"}]}, {"compound": "CNc1nc2c(CC[C@H]3O[C@@H](OC)[C@H](OC)[C@@H]3O)c3nc(N)[nH]c(=O)c3cc2[nH]1", "values": [{"measurement": "Kd", "setting": "protein: tRNA guanine transglycosylase (TGT), PDB entry 4lbu", "result": "0.276 µM (active)"}]}, {"compound": "CNc1nc2c(CC[C@H]3O[C@@H](OC)[C@H](O)[C@@H]3O)c3nc(N)[nH]c(=O)c3cc2[nH]1", "values": [{"measurement": "Kd", "setting": "protein: tRNA guanine transglycosylase (TGT), PDB entry 4leq", "result": "0.288 µM (active)"}]}, {"compound": "O=C(O)c1ccc2nsnc2c1", "values": [{"measurement": "Kd", "setting": "protein: Pantothenate synthetase (T2A, E77G mutation), PDB entry 4ddm", "result": "3500 µM (active)"}]}, {"compound": "COc1ccc([C@H]2OC[C@H](C)[C@@H]([C@@H](C)[C@@H](OC)[C@@H](C)CCC(=O)[C@H](C)[C@@H](C/C=C/N(C)C=O)OC)O2)cc1", "values": [{"measurement": "Kd", "setting": "protein: Actin, alpha skeletal muscle, PDB entry 4k43", "result": "0.132 µM (active)"}]}, {"compound": "CC[C@H](C)[C@H](NC(=O)CNC(=O)[C@H](CCC(=O)O)NC(=O)[C@@H](N)CCC(=O)O)C(=O)N[C@@H](Cc1c[nH]c2ccccc12)C(=O)N[C@@H](C)C(=O)O", "note": "(H-EEGIWA-OH)", "values": [{"measurement": "Kd", "setting": "protein: RIM1? PDZ Domain, PDB entry 1zub", "result": "0.27 µM (active)"}]}, {"compound": "H-DDYLWGLEAGEGISDLFD-OH", "values": [{"measurement": "Kd", "setting": "protein: retinoblastoma (Rb), PDB entry 1n4m", "result": "0.19 µM (active)"}]}, {"compound": "CC(C)C[C@H](NC(=O)[C@H](Cc1ccc(O)cc1)NC(=O)[C@H](CCC(=O)O)NC(=O)[C@H](CCC(=O)O)NC(=O)[C@H](Cc1c[nH]c2ccccc12)NC(=O)[C@H](CO)NC(=O)[C@@H](NC(=O)[C@H](Cc1ccccc1)NC(=O)[C@@H](NC(=O)[C@@H](N[C@@H](C)O)[C@@H](C)O)C(C)C)[C@@H](C)O)C(=O)N[C@@H](CC(=O)O)C(=O)N[C@@H](Cc1c[nH]c2ccccc12)C(=O)N[C@H](C(N)=O)C(C)C", "note": "(H-[X1]VFTSWEEYLDWV-NH2)", "values": [{"measurement": "Kd", "setting": "protein: Proprotein convertase subtilisin/kexin type 9, PDB entry 4nmx", "result": "0.66 µM (active)"}]}, {"compound": "CC1(C)Nc2nc(N)[nH]c(=O)c2N=C1C(=O)NCC(=O)NCCS(=O)(=O)C[C@H]1O[C@@H](n2cnc3c(N)ncnc32)[C@H](O)[C@@H]1O", "values": [{"measurement": "Kd", "setting": "protein: 2-amino-4-hydroxy-6-hydroxymethyldihydropteridine pyrophosphokinase/dihydropteroate synthase HPPK-DHPS, PDB entry 4pzv", "result": "2 µM (active)"}]}, {"compound": "CC(=O)N[C@H](C(=O)N1CCC[C@H]1C(=O)N1CCC[C@H]1C(=O)N1CCC[C@H]1C(=O)N[C@H](C(=O)N1CCC[C@H]1C(=O)N1CCC[C@H]1C(=O)N[C@@H](CCCNC(N)N)C(=O)N[C@@H](CCCNC(N)N)C(=O)N[C@@H](CCCNC(N)N)C(N)=O)C(C)C)C(C)C", "values": [{"measurement": "Kd", "setting": "protein: Grb2(N-terminal SH3 domain), PDB entry 3gbq", "result": "3.5 µM (active)"}]}, {"compound": "H-VPPPVPPPPS-OH", "values": [{"measurement": "Kd", "setting": "protein: Ponsin, PDB entry 2o9v", "result": "288 µM (active)"}]}, {"compound": "CCCOC[C@H](NC(=O)[C@@H](NC(=O)[C@@H]1CCCN1C(=O)[C@@H](NC(=O)[C@@H](NC(C)=O)C(C)C)[C@@H](C)O)C(C)C)C(=O)N[C@H](C(=O)N[C@@H](C)C(N)=O)[C@@H](C)O", "note": "(Ac-VTPVS(Propyl)TA-NH2)", "values": [{"measurement": "Kd", "setting": "protein: UDP-N-ACETYLGLUCOSAMINE--PEPTIDE N-ACETYLGLUCOSAMINYLTRANSFERASE 110 KDA SUBUNIT, PDB entry 4cdr", "result": "7.9 µM (active)"}]}, {"compound": "C[C@H](N)C(=O)N1CCC[C@H]1C(=O)N1CCC[C@H]1C(=O)N[C@@H](CO)C(=O)N[C@@H](CC(N)=O)C(=O)N1CCC[C@H]1C(=O)N1CCC[C@H]1C(=O)N1CCC[C@H]1C(=O)N[C@@H](CCCNC(N)N)C(=O)N1CCC[C@H]1C(=O)N1CCC[C@H]1C", "note": "(H-APPSNPPP[Orn(CH(NH2)2)]P-X1)", "values": [{"measurement": "Kd", "setting": "protein: tandem SH3domains of p47phox, PDB entry 1ov3", "result": "0.19 µM (active)"}]}, {"compound": "H-GTCVAARTRPVLSY-OH", "values": [{"measurement": "Kd", "setting": "protein: WD REPEAT-CONTAINING PROTEIN 5, WDR5, PDB entry 4cy1", "result": "0.181 µM (active)"}]}, {"compound": "H-GGRRPYIL-OH", "values": [{"measurement": "Kd", "setting": "protein: Neurotensin Receptor 1 Mutant TM86V Delta-IC3A, PDB entry 3zev", "result": "0.0023 µM (active)"}]}, {"compound": "CNC(=O)C[C@@H]1NC(=O)c2csc(n2)-c2ccc(-c3nc(N(CCCCC(=O)O)C(=O)OC4CCC(C(=O)O)CC4)cs3)nc2-c2csc(n2)-c2csc(n2)[C@H]([C@@H](O)c2ccccc2)NC(=O)CNC(=O)c2nc(sc2COC)[C@H](C(C)C)NC(=O)c2nc1sc2C", "note": "(stereo partly specified)", "values": [{"measurement": "Kd", "setting": "protein: E. coli K-12 Elongation factor Tu 1, PDB entry 3u2q", "result": "0.006 µM (active)"}]}, {"compound": "NCc1csc2ccc(Br)cc12", "values": [{"measurement": "Kd", "setting": "protein: CATIONIC TRYPSIN, PDB entry 4abf", "result": "24 µM (active)"}]}, {"compound": "NCc1csc2ccccc12", "values": [{"measurement": "Kd", "setting": "protein: CATIONIC TRYPSIN, PDB entry 4abb", "result": "31 µM (active)"}]}, {"compound": "CO[C@H]1O[C@H](CNS(=O)(=O)c2c(C)cc(C)cc2C)[C@@H](O)[C@H](O)[C@@H]1O", "values": [{"measurement": "Kd", "setting": "protein: FUCOSE-BINDING LECTIN PA-IIL, PDB entry 3zdv", "result": "3.3 µM (active)"}]}, {"compound": "H-SGRGK(Ac)G-OH", "values": [{"measurement": "Kd", "setting": "protein: ATPase family AAA domain-containing protein 2 ATAD2A bromodomain, PDB entry 4tt2", "result": "22 µM (active)"}]}, {"compound": "NC(=O)C[C@H](NC(=O)CNC(=O)CNC(=O)[C@H](CCCNC(N)N)NC(=O)CNC(=O)CNC(=O)CNC(=O)CNC(=O)[C@@H](N)CO)C(=O)NCC(=O)NCC(=O)NCC(=O)NCC(=O)NCC(=O)NCC(=O)O", "note": "(H-SGGGG[Orn(CH(NH2)2)]GGNGGGGGG-OH)", "values": [{"measurement": "Kd", "setting": "protein: Outer membrane porin 1a (Ia;b;F)(OmpF), PDB entry 3o0e", "result": "1.8 µM (active)"}]}, {"compound": "O=c1[nH]cnc2cc3nc(NCCN4CCOCC4)[nH]c3cc12", "values": [{"measurement": "Kd", "setting": "protein: Queuine tRNA-ribosyltransferase TGT, PDB entry 4q4r", "result": "0.369 µM (active)"}]}, {"compound": "CNc1nc2cc3nc(N)[nH]c(=O)c3cc2[nH]1", "values": [{"measurement": "Kd", "setting": "protein: Queuine tRNA-ribosyltransferase TGT, PDB entry 4q4s", "result": "0.112 µM (active)"}]}, {"compound": "O=c1[nH]cnc2cc3nc(NCCN4CCCCC4)[nH]c3cc12", "values": [{"measurement": "Kd", "setting": "protein: Queuine tRNA-ribosyltransferase TGT, PDB entry 4q4p", "result": "0.407 µM (active)"}]}, {"compound": "Nc1nc2cc3nc(NCCN4CCCCC4)[nH]c3cc2c(=O)[nH]1", "values": [{"measurement": "Kd", "setting": "protein: Queuine tRNA-ribosyltransferase TGT, PDB entry 4q4o", "result": "0.0343 µM (active)"}]}, {"compound": "O=c1[nH]cnc2cc3nc(NCc4cccs4)[nH]c3cc12", "values": [{"measurement": "Kd", "setting": "protein: Queuine tRNA-ribosyltransferase TGT, PDB entry 4q4q", "result": "1.64 µM (active)"}]}]}
